The values below come from PubChem BioAssay AID504648 (National Center for Advancing Translational Sciences (NCATS), 2011).

Screen size: about 390,000 compounds; about 610 (0.16%) were called active. Entries that show only a call come without a potency. About 4% were inconclusive and are not listed. Calls come from the whole dose curve; as a rule, active = well fitted inhibition curve with a large enough effect; inconclusive = small, poorly fitted or top-dose-only effect, or effect the other way, or another doubt; inactive = no such curve, though single readings can be large or run the other way. The full list was thinned out, with actives kept by preference.
Potency is the fitted concentration of half-maximal effect.

The assay is described as follows: Nrf2 qHTS screen for inhibitors: counterscreen for cytotoxicity. The note with it: A549 ARE-Fluc cells, CellTiter-Fluor viability, 18-24 h; series mostly up to 46 µM. From the text:
NIH Molecular Libraries Probe Production Network [MLPCN]
NIH Chemical Genomics Center [NCGC]
Assay Provider: Shyam Biswal, Johns Hopkins University
Nrf2 is a transcription factor that maintains cellular redox homoestasis and protects cells from xenobiotics. Nrf2 binds to the antioxidant response element (ARE) to induce gene expression of a broad spectrum of genes that encode for antioxidants. […] Finding a small molecule that act as an inhibitor of Nrf2 function would represent a novel therapeutic target that could lead to improvement in survival of patients undergoing chemo- and/or radio- therapy.
So here we implemented a counterscreen to weed out the cytotoxic compounds.
1. Shibata, T., et al., Genetic Alteration of Keap1 Confers Constitutive Nrf2 Activation and Resistance to Chemotherapy in Gallbladder Cancer. Gastroenterology, 2008.
2. Sjoblom, T., et al., The consensus coding sequences of human breast and colorectal cancers. Science, 2006. 314(5797): p. 268-74.
NCGC Assay Protocol Summary:
A concentration-response assay was performed with A549 ARE_Fluc cells which are suspended in 5% FBS OPTI-MEM. Five uL were dispensed into 1536-well white TC-treated plate using the Kalypsys dispenser to achieve a density of 5000 cells/well in all columns except column 1. The plate is incubated at 37deg C at 5% CO2 for 2 hours before 23 nL of compounds are added with the Kalypsys pin tool equipped with a 1,536-pin array containing 10-nL slotted pins (FP1S10, 0.457-mm diameter, 50.8 mm long; V&P Scientific). The control compounds Budesonide and Staurosporine are both added at a concentration of 2mM and Budesonide is also added as a 1:10 titration, starting at 200uM, to achieve dose-response. After an 18-24 hour incubation at 37deg C at 5% CO2, 5ul of medium is added to column 1. Afterwards 1ul of 5x of CellTiter-Fluor (Promega) is added to every well. The plate is then incubated at 37deg C at 5% CO2 for 30 minutes before they are read on the ViewLux (Perkin Elmer) for a fluorescent read Ex=405(10)/Em=525(10) for a 3 second exposure, 2x binning, and high gain. Then 3 uL of 3x BugLite is dispensed into all wells and the plate is incubated at ambient room temperature for 15 minutes. Afterwards another ViewLux read is performed using the clear filter to get a luminescent read with the settings of 40 second exposure, 2x binning, and high gain. Cytotoxicity is assessed through the first fluorescent read and then biochemical activity against Nrf2 is measured in the luminescent read.
For orientation: qHTS replaces the single test concentration by a dilution series.
As for `Cc1ccc(C(=O)Nc2nc(-c3ccccc3)ns2)cc1`, the Potency entry was “inactive”.

With `COc1ccc(CN(Cc2ccccc2)C(=O)c2ccc(O)cc2)cc1COc1ccc(NC(C)=O)cc1`, the Potency entry was “inactive”.

For `COc1ccc(CCn2c3c(c(=O)[nH]c2=S)CN(C(C)C)CN3)cc1OC`, the Potency entry was “inactive”.

In the case of `O=C1CCc2cc(S(=O)(=O)Nc3cccc(Oc4ccccc4)c3)ccc2N1`, the Potency result was “inactive”.

For `COc1ccc(C2=Nn3c(nnc3-c3ccccc3O)SC2)cc1`, the Potency entry was “inactive”.

Turning to `CC(Nc1ncnc2ccc(-c3ccc4c(c3)OCO4)cc12)c1ccco1` (configuration not stated), the Potency result was “inactive”.

`COc1cc(OC)c2c(c1C(CCN1CCCCC1)c1ccc(N(C)C)cc1)OC(=O)CC2c1ccc(N(C)C)cc1` (configuration not stated): the Potency entry is “inactive”.

On to `COc1ccc(CN2CCC(=O)c3ccccc3S2(=O)=O)cc1`, for which the Potency entry is “inactive”.

In the case of `COc1ccc(C2Nc3cccc(OC)c3C(=O)N2Cc2ccccc2)cc1COc1ccc(NC(C)=O)cc1` (configuration not stated), the Potency entry is “inactive”.

Take `CCOc1ccc(Br)cc1CSC(=N)N`: the Potency was 20.6 µM (active).

`Cc1ccc(OCCn2c(CNc3ccccc3C)nc3ccccc32)cc1`: the Potency entry was “inactive”.

Take `O=C(NC(Nc1nc2ccc([N+](=O)[O-])cc2s1)(C(F)(F)F)C(F)(F)F)c1ccccc1`: the Potency is 10.3 µM (active).

`Cc1ccc(S(=O)(=O)NC(C(=O)N2CCOCCOCCOCCOCC2)c2ccccc2)cc1` (configuration not stated): the Potency entry is “inactive”.

As for `O=C(NCc1ccccn1)[C@]1(C(F)(F)F)C[C@H](CCc2ccccc2)CCCO1`, the Potency entry is “inactive”.

Consider `O=C(CCC1N=C2c3ccccc3N=C(SCc3ccccc3F)N2C1=O)NCCc1ccccc1` (configuration not stated), for which the Potency result was “inactive”.

Take `COc1ccc2c(Sc3ccc(C)cc3)c(C(=O)NC(C)c3ccccc3)[nH]c2c1` (configuration not stated): the Potency result was “inactive”.

As for `CCN(CC)c1nc(C#N)nc(OC)n1`, the Potency entry was “inactive”.

With `N#CN1CCC(NS(=O)(=O)c2cccc(F)c2)C1` (configuration not stated), the Potency entry is “inactive”.

Consider `NS(=O)(=O)c1ccc(-c2ccc(/C=C3\SC(=O)NC3=O)o2)cc1`, for which the Potency was 11.6 µM (active).

Regarding `Cc1ccc(Cn2ncc3c4sc(C)cc4n(C)c3c2=O)c(C)c1`, the Potency entry was “inactive”.

Consider `Cc1cc2nc(NC(=O)c3ccc(S(=O)(=O)N4CCOCC4)cc3)sc2cc1C`, for which the Potency entry was “inactive”.

Take `CCCn1c2ccccc2c2cnn(CC(=O)N3CCCC(C(=O)OCC)C3)c(=O)c21` (configuration not stated): the Potency entry was “inactive”.

With `Cc1cc2c(s1)c1cnn(Cc3c(F)cccc3Cl)c(=O)c1n2C`, the Potency result was “inactive”.

In the case of `COc1ccc(C2Nc3ccccc3C(=O)N2Cc2ccco2)cc1COc1cccc(NC(C)=O)c1` (configuration not stated), the Potency entry was “inactive”.

On to `COc1cc(Cl)c(C)cc1NC(=O)CCc1nc2cccnc2n1Cc1cccs1`, for which the Potency entry is “inactive”.

On to `COc1ccccc1C(=O)OCc1cc(=O)n2nc(-c3cccs3)sc2n1`, for which the Potency result was “inactive”.

For `CCCN1CCC(=O)N(C(CSc2ccc(OC)cc2)Cc2ccccc2)CC1` (configuration not stated), the Potency entry was “inactive”.

On to `Cc1ccc(-c2nc(=N)sn2Cc2ccccc2)cc1`, for which the Potency entry is “inactive”.

Take `C=CCNC(=O)c1ccc2nc(-c3ccco3)c(-c3ccco3)nc2c1`: the Potency result was “inactive”.

For the molecule `O=C1C2C(c3ccccc3)CC=CC2C(c2ccoc2)N1Cc1ccccc1` (configuration not stated), the Potency entry is “inactive”.

With `Cc1ccc(Nc2c(-c3ccc(N(C)C)cc3)nc3nc[nH]n23)cc1`, the Potency entry is “inactive”.

Consider `OCCNc1ncnc2oc(-c3ccco3)c(-c3ccco3)c12`, for which the Potency result is “inactive”.

As to `O=S(=O)(c1cccc(C(F)(F)F)c1)N1CCN(c2nc(-c3cccs3)nc3ccccc23)CC1`, the Potency entry is “inactive”.

Regarding `COc1ccc2c(c1OC)C(=O)OC2Nc1nc(-c2ccccc2)cs1` (configuration not stated), the Potency is 20.6 µM (active).

As for `CCOc1ccc(CNCc2c(C(=O)O)c(C)n(Cc3cccc(OC)c3)c2C)cc1OC`, the Potency entry was “inactive”.

For the molecule `CCc1ccc(NC(=O)Cn2c(=O)n(CCC(=O)NCc3ccc4c(c3)OCO4)c(=O)c3ccccc32)cc1`, the Potency entry is “inactive”.

On to `CCCN(CCC)C(=O)C1CCCN(c2ncnc3c2nc2n3CCCCC2)C1` (configuration not stated), for which the Potency entry was “inactive”.

With `COc1cccc2c1C(=O)c1c(O)c3c(c(O)c1C2=O)CC(O)(C(C)=NNC(=O)c1ccc(Cl)c(Cl)c1)CC3OC1CC(N)C(O)C(C)O1` (configuration not stated), the Potency is 11.6 µM (active).

For `Cc1ccc(CN2CCCn3nc(C(=O)NCc4ccccc4Cl)cc3C2=O)cc1`, the Potency result was “inactive”.

Regarding `O=[S+]([O-])(c1ccc2c(c1)OCCO2)N1CCN([S+](=O)([O-])c2c(Cl)cc(Cl)cc2Br)CC1`, the Potency result is “inactive”.

`COc1ccc(C2Nc3ccccc3C(=O)N2Cc2ccccc2)cc1COc1ccc(C(N)=O)cc1` (configuration not stated): the Potency entry was “inactive”.

As to `COc1ccc(Br)cc1C1C2C=CCC(C)C2C(=O)N1Cc1ccccc1` (configuration not stated), the Potency entry was “inactive”.

Consider `CCN1C(=O)c2ccccc2Sc2ccc(NC(=O)Cc3ccc(OC)cc3)cc21`, for which the Potency result is “inactive”.

For the molecule `O=C1CN(Cc2ccccc2)S(=O)(=O)c2ccccc21`, the Potency entry is “inactive”.

On to `CC(C)c1ccc(/C=C/C(=O)NCCCN2CCOCC2)cc1`, for which the Potency result was “inactive”.

On to `Cc1cc(C)c(NC(=O)Cn2c(SCC(=O)NCc3ccccc3)nc3ccccc32)c(C)c1`, for which the Potency entry was “inactive”.

With `CN(C)Cc1cn(-c2ccccc2)nc1-c1ccccc1`, the Potency entry was “inactive”.
